In PubChem BioAssay (Tox21):
Results filed as inconclusive are left out. Where a call stands in place of a potency, no number is given. Activity calls are given as the source filed them. Calls follow the shape of the dose curve; as a rule, active = well fitted cell-killing curve with a large enough effect in the repeat runs; inconclusive = weak or mixed curves, or effect the other way; inactive = no such curve, though single readings can be large or run the other way.
Potency is read from the fitted curve at half-maximal effect.

Test: qHTS assay to identify small molecule antagonists of the progesterone receptor (PR) signaling pathway - cell viability counter screen (AID 1346798); also: nearly all actives have a fitted effect of over 50% in size
Settings: PR-UAS-bla HEK293T viability, CellTiter-Glo luminescence, 16 h; series mostly up to 92.4 µM
Text: National Center for Advancing Translational Sciences [NCATS]
NIH Chemical Genomics Center [NCGC]
U.S. Environmental Protection Agency [EPA]
National Institutes of Environmental Health Sciences [NIEHS]
National Toxicology Program [NTP]
U.S. Food and Drug Administration [FDA]
Progesterone receptor (PR), a nuclear hormone receptor, plays an important role in development, metabolic homeostasis and reproduction. It is activated by the steroid hormone progesterone. Endocrine disrupting chemicals (EDCs) and their interactions with steroid hormone receptors like PR causes disruption of normal endocrine function. To identify the compounds that inhibit PR signaling, a PR-UAS-bla GripTite cell line i.e. PR-UAS-bla HEK293T (Invitrogen, Carlsbad, CA, USA) containing a beta-lactamase reporter gene under the control of an UAS response element was used to screen Tox21 10K compound library. The cytotoxicity of the Tox21 compound library against the PR-bla cell line was tested in parallel by measuring the cell viability using CellTiter-Glo assay in the same wells.
Tox21 Assay Protocol Summary:
PR-UAS-bla HEK293T cells were dispensed at 3,000 cells/4 uL of assay medium containing 2% charcoal stripped FBS per well into black wall/clear-bottom 1536-well plates using a Multidrop Combi (ThermoFisher Scientific, Waltham, MA) dispenser. After the assay plates were incubated at a 37C and 5% CO2 for 4 hr, 23 nL of compounds dissolved in DMSO, positive controls or DMSO only was transferred to the assay plate by a Pintool station (Kalypsys, San Diego, CA), followed by addition of 1 uL of R5020 in assay medium using a Flying Reagent Dispenser (FRD, Aurora Discovery, San Diego, CA). The plates were incubated at 37C and 5% CO2 for 16 hr. Then 1 uL of LiveBLAzer B/G FRET substrate was added using a Flying Reagent Dispenser, the plates were incubated at room temperature for 2 hours, and fluorescence intensity was measured by an Envision plate reader (PerkinElmer, Shelton, CT). For cell viability readout that measures cytotoxicity, 4 uL/well of CellTiter-Glo reagent was added into the assay plates using a FRD. After 30 min incubation at room temperature, the luminescence intensity in the plates was measured using a ViewLux (PerkinElmer) plate reader.
In the case of O[Si](c1ccccc1)(c1ccccc1)c1ccccc1, the Potency was “inactive”.
With CCN(CC)c1ccc(C=O)cc1 the Potency was “inactive”.
With CC(C=O)c1ccccc1 (stereo not given) the Potency was “inactive”.
With NC(=O)C1CO1 (stereo not given) the Potency was “inactive”.
For Cc1cc(Br)ccc1NC(=O)CCl, the Potency was 15.4 µM (active).
For O=[N+]([O-])c1ccc(CO)cc1, the Potency was “inactive”.
With CCCCCCCCCCCCS(=O)(=O)Cl the activity change, negative = cytotoxicity was -16% [at 18.9 µM] (inactive).
In the case of Oc1ccc(C2(c3ccc(O)c(C4CCCCC4)c3)CCCCC2)cc1C1CCCCC1, the Potency was 43.3 µM (active).
With Nc1cccnc1N the Potency was “inactive”.
With SC1CCCCC1 the Potency was “inactive”.
With NC(=O)c1ccccc1Cl the Potency was “inactive”.
In the case of CN(C)CCOc1ccc(/C(=C(/CCCl)c2ccccc2)c2ccccc2)cc1, the Potency was 51 µM (active).
For Cc1cc(C)c(O)c(C(C)(C)C)c1, the Potency was “inactive”.
For CC(=O)Nc1ccc(N=Nc2cc(C)ccc2O)cc1, the Potency was “inactive”.
In the case of CCCCCN=C(N)N/N=C/c1c[nH]c2ccc(OC)cc12, the Potency was 23.7 µM (active).
In the case of C=CC(=O)O[C@H]1C[C@@H]2CC[C@@]1(C)C2(C)C, the Potency was “inactive”.
For CC/C=C(\C)C=O, the Potency was “inactive”.
In the case of Oc1ccc(Cl)cc1C1CCCC1, the Potency was “inactive”.
For N#Cc1nc(Cl)c(Cl)c(Cl)c1Cl, the Potency was 24.3 µM (active).
For CCc1cccc(C)c1N(C(=O)C(=O)O)C(C)COC (stereo not given), the Potency was “inactive”.
In the case of CCN(CCC#N)c1ccc(N=Nc2ccc([N+](=O)[O-])cc2)cc1, the Potency was “inactive”.
For CC(=O)N(C)C, the Potency was “inactive”.
For [Cl][Eu]([Cl])[Cl], the Potency was “inactive”.
In the case of CCc1cccc(C)c1N(C(=O)CS(=O)(=O)O)C(C)COC (stereo not given), the Potency was “inactive”.
With Nc1ccc(F)c([N+](=O)[O-])c1 the Potency was “inactive”.
For C=C(C)C1CCC(C)CC1O (stereo not given), the Potency was “inactive”.
In the case of CCNc1nc(NC(C)(C)C)nc(OC)n1, the Potency was “inactive”.
For CC(=O)CC(N)=O, the Potency was “inactive”.
For CCC(C)(C)c1ccc(CC(C)CN2C[C@@H](C)O[C@@H](C)C2)cc1 (stereo not given in full), the Potency was “inactive”.
For Brc1cc(Br)cc(Br)c1, the Potency was “inactive”.
With CCC(=O)OC/C=C(\C)CCC=C(C)C the Potency was “inactive”.
For O=c1cc[nH]cc1, the Potency was “inactive”.
With CCCCCCCCSCc1cc(C)c(O)c(CSCCCCCCCC)c1 the Potency was “inactive”.
In the case of CN1CCN(C)CC1, the Potency was “inactive”.
With Cn1ccnc1 the Potency was “inactive”.
In the case of CCCCC/C=C\C=C\C(=O)OCC, the Potency was “inactive”.
For CC(C)=CCC[C@H](C)CC=O, the Potency was “inactive”.
For Cc1c(Cl)c(=O)oc2cc(O)ccc12, the Potency was “inactive”.
In the case of CCC1(C)C(=O)N(Cl)C(=O)N1Cl (stereo not given), the Potency was “inactive”.
In the case of CC1(C)[C@H]2CC[C@]1(C)C(=O)C2, the Potency was “inactive”.
